Hit rate of the full screen: of about 5,500 compounds, about 2,000 (36%) were called active. Not shown: some 18% with an inconclusive outcome. Rule as the data show it: active = normalized growth mostly below about 0.91 (no sharp cut-off); inconclusive = no clear call, values can overlap the other calls; inactive = mostly above about 0.92. This is one part of the list.
Experiment: chemical genetic growth profiling, strain panel (AID 1159580);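 also: tested at 20 µM; growth read once vehicle control cultures reached saturation at 30 °C; 1 = growth at the plate median or of vehicle wells; lower values mean less growth of the strain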
Settings: growth OD

Measured: normalized growth

COc1cc(N)c(Cl)cc1C(=O)NC1CCN(Cc2ccccc2)CC1
inactive: S. cerevisiae deletion strains, locus YJR043C, strain POL32, active compounds read low 0.985 | S. cerevisiae deletion strains, locus YJR075W, strain HOC1, active compounds read low 0.978 | S. cerevisiae deletion strains, locus YKL009W, strain mrt4, active compounds read low 0.993 | S. cerevisiae deletion strains, locus YKL068W, active compounds read low 0.974 | S. cerevisiae deletion strains, locus YKL085W, strain MDH1 (second series), active compounds read low 0.995 | S. cerevisiae deletion strains, locus YKL085W, strain MDH1, active compounds read low 0.995 | S. cerevisiae deletion strains, locus YKL160W, strain elf1, active compounds read low 0.991 | S. cerevisiae deletion strains, locus YKL190W, strain CNB1, active compounds read low 0.992 | S. cerevisiae deletion strains, locus YKR001C, strain vps1, active compounds read low 1 | S. cerevisiae deletion strains, locus YKR026C, strain gcn3, active compounds read low 0.988 | S. cerevisiae deletion strains, locus YKR091W, strain srl3, active compounds read low 0.993 | S. cerevisiae deletion strains, locus YLL001W, strain dnm1, active compounds read low 0.99 | S. cerevisiae deletion strains, locus YLL026W, active compounds read low 0.997 | S. cerevisiae deletion strains, locus YLL041C, strain sdh2, active compounds read low 0.996 | S. cerevisiae deletion strains, locus YLR027C, strain aat2, active compounds read low 1 | S. cerevisiae deletion strains, locus YLR039C, strain RIC1, active compounds read low 0.997 | S. cerevisiae deletion strains, locus YLR058C, strain SHM2, active compounds read low 0.988 | S. cerevisiae deletion strains, locus YLR102C, strain apc9, active compounds read low 0.994 | S. cerevisiae deletion strains, locus YLR221C, strain rsa3, active compounds read low 0.996 | S. cerevisiae deletion strains, locus YLR258W, strain gsy2, active compounds read low 0.994 | S. cerevisiae deletion strains, locus YLR262C, strain YPT6 (second series), active compounds read low 1.01 | S. cerevisiae deletion strains, locus YLR262C, strain YPT6, active compounds read low 0.969 | S. cerevisiae deletion strains, locus YLR268W, strain sec22, active compounds read low 0.935 | S. cerevisiae deletion strains, locus YLR320W, strain mms22, active compounds read low 1.01 | S. cerevisiae deletion strains, locus YLR330W, strain CHS5, active compounds read low 0.993 | S. cerevisiae deletion strains, locus YLR342W, strain FKS1 (second series), active compounds read low 1.05 | S. cerevisiae deletion strains, locus YLR342W, strain FKS1, active compounds read low 0.999 | S. cerevisiae deletion strains, locus YLR357W, strain rsc2, active compounds read low 1.02 | S. cerevisiae deletion strains, locus YLR370C, strain arc18, active compounds read low 0.998 | S. cerevisiae deletion strains, locus YLR371W, strain rom2, active compounds read low 0.989 | S. cerevisiae deletion strains, locus YLR384C, strain iki3, active compounds read low 0.993 | S. cerevisiae deletion strains, locus YLR418C, strain cdc73, active compounds read low 0.968 | S. cerevisiae deletion strains, locus YML016C, strain PPZ1, active compounds read low 1 | S. cerevisiae deletion strains, locus YML032C, strain rad52, active compounds read low 0.969 | S. cerevisiae deletion strains, locus YML120C, strain ndi1, active compounds read low 0.993 | S. cerevisiae deletion strains, locus YML124C, strain tub3, active compounds read low 0.996 | S. cerevisiae deletion strains, locus YMR058W, strain fet3, active compounds read low 1 | S. cerevisiae deletion strains, locus YMR078C, strain ctf18, active compounds read low 0.986 | S. cerevisiae deletion strains, locus YMR125W, strain sto1, active compounds read low 0.988 | S. cerevisiae deletion strains, locus YMR129W, active compounds read low 1 | S. cerevisiae deletion strains, locus YMR205C, strain PFK2, active compounds read low 0.997 | S. cerevisiae deletion strains, locus YMR223W, strain ubp8, active compounds read low 1.04 | S. cerevisiae deletion strains, locus YMR231W, strain pep5, active compounds read low 0.985 | S. cerevisiae deletion strains, locus YMR263W, strain SAP30, active compounds read low 0.978 | S. cerevisiae deletion strains, locus YMR307W, strain GAS1, active compounds read low 1.09 | S. cerevisiae deletion strains, locus YNL067W, strain RPL9B, active compounds read low 0.969 | S. cerevisiae deletion strains, locus YNL071W, strain lat1, active compounds read low 0.997 | S. cerevisiae deletion strains, locus YNL128W, strain TEP1, active compounds read low 0.984 | S. cerevisiae deletion strains, locus YNL153C, strain GIM3, active compounds read low 0.985 | S. cerevisiae deletion strains, locus YNL209W, strain ssb2, active compounds read low 1.01 | S. cerevisiae deletion strains, locus YNL233W, strain BNI4, active compounds read low 0.99 | S. cerevisiae deletion strains, locus YNL248C, strain rpa49, active compounds read low 0.991 | S. cerevisiae deletion strains, locus YNL250W, strain rad50, active compounds read low 1 | S. cerevisiae deletion strains, locus YNL271C, strain bni1, active compounds read low 0.995 | S. cerevisiae deletion strains, locus YNL298W, strain CLA4, active compounds read low 0.974 | S. cerevisiae deletion strains, locus YNL307C, strain MCK1, active compounds read low 0.977 | S. cerevisiae deletion strains, locus YNL322C, strain KRE1 (second series), active compounds read low 0.994 | S. cerevisiae deletion strains, locus YNL322C, strain KRE1, active compounds read low 0.991 | S. cerevisiae deletion strains, locus YNR049C, strain mso1, active compounds read low 0.997 | S. cerevisiae deletion strains, locus YNR052C, strain pop2, active compounds read low 0.993 | S. cerevisiae deletion strains, locus YOL006C, strain TOP1, active compounds read low 0.933 | S. cerevisiae deletion strains, locus YOL012C, strain htz1 1.69 | S. cerevisiae deletion strains, locus YOL147C, strain pex11, active compounds read low 0.996 | S. cerevisiae deletion strains, locus YOR001W, strain rrp6, active compounds read low 0.996 | S. cerevisiae deletion strains, locus YOR061W, strain CKA2, active compounds read low 0.994 | S. cerevisiae deletion strains, locus YOR069W, strain VPS5, active compounds read low 0.989 | S. cerevisiae deletion strains, locus YOR070C, strain gyp1, active compounds read low 0.997 | S. cerevisiae deletion strains, locus YOR080W, strain dia2, active compounds read low 1.01 | S. cerevisiae deletion strains, locus YOR083W, strain WHI5, active compounds read low 1 | S. cerevisiae deletion strains, locus YOR106W, strain vam3, active compounds read low 1 | S. cerevisiae deletion strains, locus YOR136W, strain idh2, active compounds read low 0.996 | S. cerevisiae deletion strains, locus YOR144C, strain elg1, active compounds read low 0.982 | S. cerevisiae deletion strains, locus YOR184W, strain ser1, active compounds read low 0.965 | S. cerevisiae deletion strains, locus YOR265W, strain rbl2, active compounds read low 0.998 | S. cerevisiae deletion strains, locus YOR270C, strain vph1, active compounds read low 1.02 | S. cerevisiae deletion strains, locus YOR290C, strain snf2, active compounds read low 0.984 | S. cerevisiae deletion strains, locus YOR316C, strain cot1, active compounds read low 0.963 | S. cerevisiae deletion strains, locus YPL051W, strain arl3, active compounds read low 0.993 | S. cerevisiae deletion strains, locus YPL055C, strain LGE1, active compounds read low 0.976 | S. cerevisiae deletion strains, locus YPL078C, strain atp4, active compounds read low 0.995 | S. cerevisiae deletion strains, locus YPL106C, strain sse1, active compounds read low 0.99 | S. cerevisiae deletion strains, locus YPL240C, strain hsp82, active compounds read low 0.999 | S. cerevisiae deletion strains, locus YPL241C, strain CIN2, active compounds read low 0.998 | S. cerevisiae deletion strains, locus YPR119W, strain clb2, active compounds read low 0.985 | S. cerevisiae deletion strains, locus YPR141C, strain kar3, active compounds read low 0.986 | S. cerevisiae deletion strains, locus YPR163C, strain tif3, active compounds read low 0.986 | S. cerevisiae deletion strains, locus YPR167C, strain met16, active compounds read low 0.983 | S. cerevisiae deletion strains, strain wtn01, active compounds read low 0.949 | S. cerevisiae strains, strain wild type, active compounds read low 1
